From PubChem BioAssay
Methyltransferases: Primary Screen for Target Class Profiling of Small Molecule Inhibitors of Methyltransferases. hit rate 3.9% among 25,000. purified enzyme, MTase-Glo SAH luminescence; hits give low values. calls only at 40 µM. AID 1745853, 2022; call rule not given here
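Each enzyme was assayed with SAM and its substrate. SAH formation detected by MTase-Glo luminescence; single-point 40 uM screen[…].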
Large screens that a line does not name were inactive; ! = repeats disagree. The entries come from a sample that favours hits as a whole.

CN(C)CC[C@H](CSc1ccccc1)Nc1ccc(S(=O)(=O)NC(=O)c2ccc(N3CCN(Cc4ccccc4-c4ccc(Cl)cc4)CC3)cc2)cc1[N+](=O)[O-]	Methyltransferases active
CN(CCO)C[C@@H]1CN(C(=O)CCc2nc3ccc(F)cc3[nH]2)C[C@@H]1CO	none
CN(C)CCn1cc(S(=O)(=O)c2cccc(F)c2)c2cccnc21	none
COC(=O)c1ccc([C@@H]2Nc3c(Cl)cccc3[C@@H]3C=CC[C@@H]32)cc1	none
OC[C@H]1O[C@@H](OC[C@H]2O[C@@H](OC/C=C/c3ccccc3)[C@H](O)[C@@H](O)[C@@H]2O)[C@@H](O)[C@@H]1O	none
CCC(CC)C(=O)NCCc1noc(C)n1	none
CC1=CC(=O)CC(C)(C)C1(O)CCC(C)O (stereo not drawn)	Methyltransferases active
COc1ccc(/C=C\C(=O)O)c(O[C@@H]2O[C@H](CO)[C@@H](O)[C@H](O)[C@H]2O)c1	none
Fc1cccc2c1NC(c1ccc(Cl)cc1)C1CC=CC21 (stereo not drawn)	none
O=C1C(SCCO)=C(SCCO)C(=O)c2ccccc21	Methyltransferases active
COCCNC(=O)c1cc(N2CCOCC2)cc2c1OCCN2C	none
CCc1ccc(CN2C(=O)c3cc4ccccc4n3CC2(C)C(=O)NCc2ccccc2OC)cc1 (stereo not drawn)	none
CC(C)CCNC(=O)C1c2c(n(C)c3ccccc23)SCC(=O)N1c1ccc(C(C)C)cc1 (stereo not drawn)	none
CC1(C(=O)NC2CCCC2)Cn2c(nc3ccccc32)C(=O)N1CCc1ccc(Cl)cc1 (stereo not drawn)	none
CC(C)(O)/C=C1/C(=O)C(C)(C)C(=O)C(C)(C)C1(O)O[C@@H]1O[C@H](COC(=O)c2cc(O)c(O)c(O)c2)[C@@H](O)[C@H](O)[C@H]1O (stereo partly drawn)	Methyltransferases active
O=C(NC1CC1)c1cc2n(n1)CCCN(C(=O)c1ccccc1-c1ccccc1)C2	none
O=[S+]1([O-])NC2(CCN(Cc3ccccc3C(F)(F)F)C2)CNc2ccccc21 (stereo not drawn)	none
CC1(C(=O)NC2CCCCC2)Cn2nc(-c3ccco3)cc2C(=O)N1CCCc1ccccc1 (stereo not drawn)	none
C=CC(=O)Nc1cccc(Nc2nc(Nc3ccc(NC4CN(CCF)C4)cc3OC)ncc2C(F)(F)F)c1	none
CC(=O)/C=C/C1(O)C(C)=CC(=O)CC1(C)C (stereo not drawn)	none
COC(=O)c1cc2n(n1)CC(C)(C(=O)NC1CCC(C)CC1)N(Cc1cccc(C)c1)C2=O (stereo not drawn)	none
N#Cc1cccc(-c2c[nH]c3ncnc(N4CCOCC4)c23)c1	Methyltransferases active
CCOc1ccc(CCNC(=O)c2cc3n(n2)CC(C)(C(=O)NCc2ccccc2)N(C)C3=O)cc1 (stereo not drawn)	none
COC(=O)[C@H](NC(=O)[C@@H]1C[C@@H](NC(=O)CSC)CCN1S(=O)(=O)c1ccc(OC)cc1)C(C)C	none
CC(C)(O)c1ccccc1CC[C@@H](SCC1(CC(=O)O)CC1)c1cccc(/C=C/c2ccc3ccc(Cl)cc3n2)c1	Methyltransferases active
CCN(CC)c1nc2c(-c3cccc(F)c3)nnn2c2ccc(Cl)cc12	none
COc1ccc(N2C(=O)c3cc(-c4ccccc4)nn3CC2(C)C(=O)NCc2ccccc2)cc1 (stereo not drawn)	none
COc1cccc(N2C(=O)c3cc4ccccc4n3CC2(C)C(=O)NC2CCCCCC2)c1 (stereo not drawn)	none
CN(C)C/C=C/C(=O)Nc1ccc(C(=O)Nc2cccc(Nc3ncc(Cl)c(-c4c[nH]c5ccccc45)n3)c2)cc1	Methyltransferases active
CCN1c2cc(C(=O)NCCc3ccccc3)ccc2C(=O)N2CCCCC21 (stereo not drawn)	none
CCN1C(=O)c2c(C(=O)NCc3ccc(OC)c(OC)c3)ncn2CC1(C)C(=O)NC1CCCC1 (stereo not drawn)	none
CC1CCC(NC(=O)C2(C)Cn3c(cc4occc43)C(=O)N2CCCc2ccccc2)CC1 (stereo not drawn)	none
Clc1ccc(CN[C@H]2CCN(c3ncc(Br)cn3)C2)c(Cl)c1	none
CN(CC(=O)NCCC1=CCCCC1)S(=O)(=O)c1ccc2[nH]c3c(c2c1)CCCC3	none
O=C(NCc1cccc(Cl)c1)c1ccc2oc(-c3cccnc3)nc2c1	none
CCN1CC(C(=O)N(C)Cc2ccc(Oc3ccccc3)cc2)CCC1=O (stereo not drawn)	none
COc1ccc(C2Oc3c(OC)cc(CCCO)cc3C2COC2OC(CO)C(O)C(O)C2O)cc1OC (stereo not drawn)	none
CCOc1ccc(CCNC(=O)CCc2nnc3n(CC(C)C)c(=O)c4ccccc4n23)cc1	none
C=C1[C@H](OC(C)=O)[C@H]2[C@@H](OC(=O)c3ccccc3)[C@@H](C)C[C@]2(O)[C@@H](OC(C)=O)[C@H](C)/C=C/C(C)(C)C(=O)[C@H](OC(C)=O)[C@H]1OC(C)=O	none
OC[C@H]1O[C@@H](Oc2ccccc2)[C@H](O)[C@@H](O)[C@@H]1O	none
CC(C)(C)C(=O)CN1C(=O)[C@H](NC(=O)Nc2cccc(C(=O)O)c2)CN(C2CCCCC2)c2ccccc21	none
O=C(c1ccccc1)c1c(O)cc(O)cc1O[C@@H]1O[C@H](CO)[C@@H](O)[C@H](O)[C@H]1O	Methyltransferases active
CCCn1c(=O)c2cc(Cl)ccc2n2c(=O)n(Cc3ccc(F)cc3)nc12	none
O=c1cc(O)cc(/C=C/c2ccc(O)c(O)c2)o1	Methyltransferases active
CC1=CC(=O)CC(C)(C)[C@@]1(O)/C=C/C(C)O[C@@H]1O[C@H](CO)[C@@H](O)[C@H](O)[C@H]1O (stereo partly drawn)	none
CC1(C(=O)NCc2ccccc2)Cn2c(cc3ccccc32)C(=O)N1Cc1ccc(Cl)cc1 (stereo not drawn)	none
COc1ccccc1Oc1c(NS(=O)(=O)c2ccc(C)cn2)nc(-c2ccncc2)nc1OC	none
CCOCCCNC(=O)C1c2c(n(C)c3ccccc23)SCC(=O)N1Cc1ccccc1Cl (stereo not drawn)	none
COc1cc(N2CCC(O)CC2)ccc1Nc1cc(Nc2ccccc2S(=O)(=O)C(C)C)c2cc[nH]c2n1	Methyltransferases active
C[C@@H]1O[C@@H](O[C@H]2[C@H](O[C@H]3[C@H](O[C@H]4CC[C@@]5(C)C(CC[C@]6(C)C5CC=C5[C@@H]7CC(C)(C)C[C@@H](O)[C@]7(C)CC[C@]56C)[C@@]4(C)CO)O[C@H](C(=O)O)[C@@H](O)[C@@H]3O)O[C@H](C(=O)O)[C@H](O)[C@@H]2O)[C@H](O)[C@H](O)[C@H]1O (stereo partly drawn)	none
CN(CCN1C(=O)c2cc3sccc3n2CC1(C)C(=O)NC1CCCCCCC1)C1CCCCC1 (stereo not drawn)	none
CC(C)CCNC(=O)C1(C)Cn2c(c(-n3cccc3)c3ccccc32)C(=O)N1Cc1ccco1 (stereo not drawn)	none
COc1cccc(-c2ccc(NC(=O)C3CCCN3C(=O)CNC(C)=O)cc2)c1 (stereo not drawn)	none
CNc1nc(Nc2ccc(C(=O)N3CCOCC3)cc2OC)nc2[nH]cc(Cl)c12	none
CCN1CCC[C@H]1CNC(=O)c1c(O)c(Cl)cc(Cl)c1OC	none
COc1ccccc1NC(=O)Cn1nc2n(Cc3ccc(C)cc3)c(=O)c3ccccc3n2c1=O	none
CC1(C(=O)NC2CCCCC2)Cn2c(cc3ccccc32)C(=O)N1Cc1cccc(Br)c1 (stereo not drawn)	none
Cc1ccc(CNC(=O)C2(C)Cn3cnc(C(=O)N4CCN(c5ccccc5)CC4)c3C(=O)N2C2CC2)cc1 (stereo not drawn)	none
COc1ccc(N2CCN(C(CNS(=O)(=O)c3ccccc3)c3ccco3)CC2)cc1 (stereo not drawn)	none
CC1(C(=O)NC2CCCCCC2)Cn2c(nc3ccccc32)C(=O)N1Cc1ccccc1 (stereo not drawn)	none
CCn1nc(CC(C)C)cc1C(=O)N(C)Cc1cccc(-n2cccn2)c1	none
CC(C)CCNC(=O)C1(C)Cn2c(nc3ccccc32)C(=O)N1Cc1ccccc1Cl (stereo not drawn)	none
